From PubChem BioAssay AID602409 (Sanford-Burnham Center for Chemical Genomics, 2012)
Some of the results follow. Unmarked numbers belong to inactive results. Calls of active or inactive are those of the source.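 Rule for the calls: active = mean inhibition over four retests above 40%; inactive = the rest.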

These molecules were tested against C-X-C chemokine receptor type 6 (Homo sapiens) (UniProt O00574) (assay: CXCR6 receptor antagonists, confirmation, cell-based, single concentration, beta-arrestin, luminescence (AID 602409;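 note: receptor stimulated with 10 nM CXCL16 agonist; beta-galactosidase fragment complementation upon beta-arrestin recruitment to receptor; plate controls were CXCL16 plus DMSO for no effect and DMSO without CXCL16 for full effect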)). Conditions: CHO-K1 CXCR6 PathHunter beta-arrestin, at 20 µM, hits give high values.
Sequence of C-X-C chemokine receptor type 6 (Homo sapiens) (O00574 whole entry, looked up, the tested form may be a part): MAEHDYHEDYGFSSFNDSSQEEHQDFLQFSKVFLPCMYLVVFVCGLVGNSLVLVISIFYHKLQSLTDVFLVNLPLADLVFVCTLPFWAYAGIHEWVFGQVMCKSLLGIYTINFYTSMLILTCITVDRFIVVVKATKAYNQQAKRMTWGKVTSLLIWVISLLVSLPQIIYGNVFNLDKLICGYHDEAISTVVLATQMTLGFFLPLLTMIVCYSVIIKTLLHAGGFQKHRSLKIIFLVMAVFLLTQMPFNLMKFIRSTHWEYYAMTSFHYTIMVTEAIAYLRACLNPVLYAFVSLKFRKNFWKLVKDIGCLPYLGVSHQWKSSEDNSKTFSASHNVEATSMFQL
`Cc1c(C(=O)NCCN(C)C)oc2ccc(S(=O)(=O)N3CCCC3)cc12` gave an inhibition of 10.1%.
In the case of `Cc1ccc(-n2[nH]c(C)c(/C=N/N3C(=O)c4cccc5cccc(c45)C3=O)c2=O)cc1`, the inhibition is reported as 60.2% (active).
`CCCCCCCCCCOC(=O)Cn1c(COc2cccc(OC)c2)[n+](C)c2ccccc21` gave an inhibition of 4%.
With `O=C1C=CC(=O)N1c1ccc(N2CCCCC2)cc1` the inhibition was 63.5% (active).
`COC(=O)/C=C\C(=O)Nc1cccc([N+](=O)[O-])c1` was tested, and the inhibition was 45.6% (active).
`CCC(=O)OCCNc1nc(-c2ccccc2)nc2ccccc12` showed an inhibition of 11.6%.
In the case of `CCN(CC)CCn1c(N)c(S(=O)(=O)c2ccccc2)c2nc3ccccc3nc21`, the inhibition is reported as 55% (active).
`CCCCCCCCCCOC(=O)C[N+](C)(C)CC1CCCCC1O` (centres undefined) gave an inhibition of 14.4%.
In the case of `COc1ccc(-c2csc(Cc3nc(O)cs3)n2)cc1`, the inhibition is reported as 77% (active).
`COCCCNC(=S)NC(=O)c1ccc([N+](=O)[O-])cc1` was tested, and the inhibition was 19.8%.
For `O=C(CSc1cccc2cccnc12)N/N=C/c1cccnc1`, the inhibition was 67.2% (active).
For `CC(C)N=C1CCCC1C(=S)SSC(=S)C1CCCC1=NC(C)C` (centres undefined), the inhibition was 94.9% (active).
For `COc1cccc2sc(N(CCCN(C)C)C(=O)CCS(=O)(=O)c3ccccc3)nc12`, the inhibition was 81% (active).
`Cc1cc(C(=O)NCCCc2ccccc2)no1` was tested, and the inhibition was 9.46%.
`Cc1cc(C)nc(S/C=C/C(=O)c2ccccc2)n1` was tested, and the inhibition was 41.5% (active).
With `C/C(=N\NC(=O)Cc1ccc(Cl)cc1)c1ccccn1` the inhibition was 104% (active).
`CC(=O)Nc1cc(-c2ccc(N3CCN(C)CC3)cc2)cn2c(-c3ccc(F)cc3)cnc12` gave an inhibition of 31.3%.
In the case of `CCOCCCN1C(=O)C2C(C(=O)Nc3ccc(OCC)cc3)C3C=CC2(O3)C1C(=O)NC1CCCCC1` (centres undefined), the inhibition is reported as -4.97%.
Molecule `O=C(Nc1ccccc1)c1nnsc1S(=O)(=O)c1ccc(Cl)cc1` has an inhibition of 19.7%.
`O=[N+]([O-])/C=C/c1ccc2c(ccn2Cc2ccccc2)c1` was tested, and the inhibition was 76.2% (active).
`O=C(Nc1ccccc1Cl)/C(Cl)=C(\Cl)S(=O)c1ccccc1` (centres undefined) was tested, and the inhibition was 81% (active).
`O=C(C1CC(=O)N(C2CCCCC2)C1)N1CCN(c2ccccc2)CC1` (centres undefined) showed an inhibition of 3.17%.
For `CC(=O)/C(=N\Nc1ccc(Cl)cc1Cl)Sc1cccc2cccnc12`, the inhibition was 81% (active).
Work on `CCCCNC(=S)N/N=C1\CCCCc2ccccc21` yielded an inhibition of 24.7%.
